Our source for the potency estimated from few doses values is paper PMC11062922 (Nature Chemical Biology, 2023).

Where two headings read alike, the source gives them in different places.

Design in all cases: species or system human, MV4-11 + K-562 + COLO205 + SK-N-BE2 + OVCAR-8
One experiment has as its system BMP2K. Conditions: read-out: apparent Kd; compound concentrations: 100 nM and 1000 nM (sheet 'Samples'), CATDS: 7.6838434423815494E-2; n = 1.
A further experiment relates to CDKL5. The following applies: read-out: apparent Kd; compound concentrations: 100 nM and 1000 nM (sheet 'Samples'), CATDS: 7.5707148377712405E-2; n = 1.
Another experiment concerns FLT3. Conditions: read-out: apparent Kd, compound concentrations: 100 nM and 1000 nM (sheet 'Samples'), n = 1.
For a further experiment, the system named is GSK3A. Conditions: read-out: apparent Kd; compound concentrations: 100 nM and 1000 nM (sheet 'Samples'), CATDS: 8.1333822841740205E-2; n = 1.
In the next experiment the test system is GSK3B. The following applies: read-out: apparent Kd; compound concentrations: 100 nM and 1000 nM (sheet 'Samples'), CATDS: 7.5519353695847294E-2; n = 1.
A further experiment deals with HSPE1. Conditions: read-out: apparent Kd; compound concentrations: 100 nM and 1000 nM (sheet 'Samples'), CATDS: 0.31901289007405398; n = 1.
In the next experiment the test system is ICK. Conditions: read-out: apparent Kd; compound concentrations: 100 nM and 1000 nM (sheet 'Samples'), CATDS: 5.8957301425707501E-2; n = 1.
Another experiment concerns JAK1. Conditions: read-out: apparent Kd; compound concentrations: 100 nM and 1000 nM (sheet 'Samples'), CATDS: 9.4979881318968506E-2; n = 1.
The next experiment deals with MAPK9. Conditions: read-out: apparent Kd, n = 1.
The next experiment concerns NUAK1. The following applies: read-out: apparent Kd; compound concentrations: 100 nM and 1000 nM (sheet 'Samples'), CATDS: 6.5408557388510299E-2; n = 1.
In a further experiment the test system is PGK1. Conditions: read-out: apparent Kd; compound concentrations: 100 nM and 1000 nM (sheet 'Samples'), CATDS: 0.33349072490792903; n = 1.
In a further experiment the test system is PKM. The following applies: read-out: apparent Kd; compound concentrations: 100 nM and 1000 nM (sheet 'Samples'), CATDS: 6.2556323198701705E-2; n = 1.
Another experiment concerns BCR. Conditions: read-out: apparent Kd; compound concentrations:100 nM and 1000 nM (sheet 'Samples'); n = 1.
Another experiment has as its system GAK. Conditions: read-out: apparent Kd; compound concentrations:100 nM and 1000 nM (sheet 'Samples'); n = 1.
In a further experiment the test system is MAPK10. The following applies: read-out: apparent Kd; compound concentrations:100 nM and 1000 nM (sheet 'Samples'); n = 1.
A further experiment concerns NQO2. Conditions: read-out: apparent Kd; compound concentrations:100 nM and 1000 nM (sheet 'Samples'); n = 1.
The subject of a further experiment is PIK3CD. The following applies: read-out: apparent Kd, n = 1.
A further experiment has as its system PRKD1. Conditions: read-out: apparent Kd; compound concentrations:100 nM and 1000 nM (sheet 'Samples'); n = 1.
In another experiment the test system is PRKD2. The following applies: read-out: apparent Kd; compound concentrations:100 nM and 1000 nM (sheet 'Samples'); n = 1.
A further experiment concerns PRKD3. The following applies: read-out: apparent Kd; compound concentrations:100 nM and 1000 nM (sheet 'Samples'); n = 1.
For another experiment, the system named is RIPK2. Conditions: read-out: apparent Kd; compound concentrations:100 nM and 1000 nM (sheet 'Samples'); n = 1.
The subject of another experiment is SIK3. The following applies: read-out: apparent Kd; compound concentrations:100 nM and 1000 nM (sheet 'Samples'); n = 1.
The next experiment relates to STK16. The following applies: read-out: apparent Kd; compound concentrations:100 nM and 1000 nM (sheet 'Samples'); n = 1.
A further experiment deals with TGFBR1. The following applies: read-out: apparent Kd; compound concentrations:100 nM and 1000 nM (sheet 'Samples'); n = 1.
Another experiment concerns TGFBR2. Conditions: read-out: apparent Kd; compound concentrations:100 nM and 1000 nM (sheet 'Samples'); n = 1.
In a further experiment the test system is TNIK. Conditions: read-out: apparent Kd; compound concentrations:100 nM and 1000 nM (sheet 'Samples'); n = 1.
A further experiment deals with ZAK. The following applies: read-out: apparent Kd; compound concentrations:100 nM and 1000 nM (sheet 'Samples'); n = 1.
For a further experiment, the system named is AURKB. The following applies: read-out: apparent Kd; compound concentrations: 100 nM and 1000 nM (sheet 'Samples'), CATDS: 0.138800296841457; n = 1.
The test system of a further experiment is DCTPP1. Conditions: read-out: apparent Kd; compound concentrations: 100 nM and 1000 nM (sheet 'Samples'), CATDS: 8.7325060780524003E-2; n = 1.
The next experiment relates to DDR2. Conditions: read-out: apparent Kd; compound concentrations: 100 nM and 1000 nM (sheet 'Samples'), CATDS: 8.3380311484054601E-2; n = 1.
The test system of the next experiment is FLT4. The following applies: read-out: apparent Kd; compound concentrations: 100 nM and 1000 nM (sheet 'Samples'), CATDS: 9.3314690514963106E-2; n = 1.
In a further experiment the test system is PDGFRB. Conditions: read-out: apparent Kd; compound concentrations: 100 nM and 1000 nM (sheet 'Samples'), CATDS: 0.111791794909036; n = 1.
The test system of another experiment is PI4KB. Conditions: read-out: apparent Kd; compound concentrations: 100 nM and 1000 nM (sheet 'Samples'), CATDS: 0.119169210644034; n = 1.
A further experiment concerns TAOK1. Conditions: read-out: apparent Kd; compound concentrations: 100 nM and 1000 nM (sheet 'Samples'), CATDS: 9.5219877084068302E-2; n = 1.
The mark [1] stands for this setting: compound concentrations:100 nM and 1000 nM (sheet 'Samples').

For `Cc1ccc2c(c1)c(C1=C(c3cn(C)c4ccccc34)C(=O)NC1=O)cn2C` [RO0317510-000], the potency estimated from few doses in the experiment with BMP2K was 783 nM; with CDKL5 it was 815 nM; in the experiment with FLT3 (CATDS: 9.6631146746451402E-2), 449 nM; with GSK3A it was 676 nM; in the experiment on GSK3B, 820 nM; in the experiment with HSPE1, 48.4 nM. Moreover, the potency estimated from few doses in the experiment on ICK was 1800 nM; in the experiment with JAK1 it was 467 nM; in the experiment with MAPK9 (compound concentrations: 100 nM and 1000 nM (sheet 'Samples'), CATDS: 5.8843363107673401E-2), 1810 nM; with NUAK1, 1250 nM; in the experiment with PGK1, 45.2 nM; in the experiment on PKM, 1450 nM.
For `CN(C)CCOc1ccc(-c2cc(-c3c[nH]nc3-c3ccccn3)ccn2)cc1` [GW835314X], the potency estimated from few doses in the experiment with BCR is 668 nM; in the experiment on GAK, 151 nM; in the experiment on MAPK10, 1410 nM; with MAPK9 (setting [1]) it was 2050 nM; in the experiment on NQO2 it was 176 nM; in the experiment on PIK3CD (setting [1]) it was 145 nM. The potency estimated from few doses in the experiment on PRKD1 was 161 nM; with PRKD2, 55.4 nM; with PRKD3 it was 52.8 nM; in the experiment on RIPK2, 219 nM; in the experiment with SIK3, 1800 nM; in the experiment with STK16, 1740 nM. The potency estimated from few doses with TGFBR1 is 1.84 nM; in the experiment on TGFBR2, 149 nM; with TNIK, 679 nM; in the experiment with ZAK, 1820 nM.
As for `Cn1ccc2ncnc(Oc3ccc(NC(=O)Nc4ccccc4)cc3)c21` [TPKI-69], the potency estimated from few doses with AURKB was 695 nM; in the experiment with DCTPP1, 2030 nM; in the experiment with DDR2, 2350 nM; in the experiment with FLT3 (CATDS: 0.108927417624357), 1150 nM; in the experiment with FLT4, 1680 nM; in the experiment with PDGFRB, 1080 nM. Also, the potency estimated from few doses in the experiment with PI4KB is 943 nM; in the experiment on PIK3CD (compound concentrations: 100 nM and 1000 nM (sheet 'Samples'), CATDS: 0.38237858605116598) it was 142 nM; in the experiment with TAOK1, 1600 nM.
